These results are taken from PubChem BioAssay (Tox21).

A number with no mark means an inactive call. Results filed as inconclusive are left out. Activity calls are given as the source filed them. The call rests on the fitted dose curve; in most records, active means well fitted curve in the direction sought with a large enough effect in the repeat runs; inconclusive means weak or mixed curves; inactive means no such curve, though single readings can be large; an effect the other way counts as inactive or inconclusive.

Assay [1] is described as follows: A CellTox Green Cytotoxicity Assay to monitor cytotoxicity in HEK293 cells - 32 hour (AID 1224881). Further: nearly all actives have a fitted effect of over 40% in size. Further: potency means the concentration at half of the fitted maximal effect. The note with it: CellTox Green fluorescence; series mostly up to 76.8 µM. In outline: (§1)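 HEK293 cells, 600/well, were preincubated 5 hours and then exposed to compounds at 37 C for up to 40 hours. A cell-impermeant cyanine dye staining dead-cell DNA was read by fluorescence at 0, 8, 16, 24, 32 and 40 h time points.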

Assay [2] can be described thus: A CellTox Green Cytotoxicity Assay to monitor cytotoxicity in HepG2 cells - 0 hour (AID 1224882). Further: nearly all actives have a fitted effect of over 35% in size. Further: potency means the concentration at half of the fitted maximal effect. As to conditions: CellTox Green fluorescence; series mostly up to 76.8 µM. The procedure, abridged:
(§2)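 HepG2 cells, 600/well, preincubated 5 h with CellTox Green dye, then exposed to Tox21 compounds in DMSO at 37 C for up to 40 h. Dead-cell DNA fluorescence read at the indicated time point.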

Assay [3] can be described thus: A CellTox Green Cytotoxicity Assay to monitor cytotoxicity in HepG2 cells - 32 hour (AID 1224883). Further: nearly all actives have a fitted effect of over 50% in size. Further: potency means the concentration at half of the fitted maximal effect. The note with it: CellTox Green fluorescence; series mostly up to 76.8 µM. In outline: as §2
Assay [4] is described as follows: A CellTox Green Cytotoxicity Assay to monitor cytotoxicity in HEK293 cells - 8 hour (AID 1224884). Further: nearly all actives have a fitted effect of over 35% in size. Further: potency means the concentration at half of the fitted maximal effect. The note with it: CellTox Green fluorescence; series mostly up to 76.8 µM. In outline:
as §1

A short description of assay [5]: qHTS RealTime-Glo MT Cell Viability Assay in HepG2 cells - 16 hour (AID 1224885). Further: nearly all actives have a fitted effect of over 50% in size. As to conditions: RealTime-Glo luminescence; series mostly up to 76.8 µM. In outline: (§3)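 Luminescence read-out: viable HepG2 cells reduce a prosubstrate to a NanoLuc substrate, giving a signal proportional to live cell number. Reads taken at 0, 8, 16, 24, 32 and 40 h of compound exposure at 37 C.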
A general note: In qHTS, concentration-response curves come from the screen itself.

A short description of assay [6]: qHTS RealTime-Glo MT Cell Viability Assay in HEK293 cells - 24 hour (AID 1224886). Further: nearly all actives have a fitted effect of over 50% in size. Further: potency means the concentration at half of the fitted maximal effect. As to conditions: RealTime-Glo luminescence; series mostly up to 76.8 µM. The procedure, abridged: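 Nonlytic real-time viability readout: viable cells convert prosubstrate to NanoLuc substrate, giving luminescence proportional to live cell number. HEK293, 600 cells/well, compound added after 5 h, continuous culture at 37 C.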

Assay [7] in a line: qHTS RealTime-Glo MT Cell Viability Assay in HEK293 cells - 8 hour (AID 1224887). Further: nearly all actives have a fitted effect of over 50% in size. Further: potency means the concentration at half of the fitted maximal effect. The note with it: RealTime-Glo luminescence; series mostly up to 76.8 µM. The procedure, abridged:
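600 cells/well were plated with the nonlytic NanoLuc/prosubstrate reagent, pre-incubated 5 h, then given 23 nL of compound in DMSO. Incubation at 37 C for 40 h, with luminescence from viable-cell-reduced substrate read repeatedly from 0 h.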

A short description of assay [8]: A CellTox Green Cytotoxicity Assay to monitor cytotoxicity in HEK293 cells - 16 hour (AID 1224888). Further: nearly all actives have a fitted effect of over 35% in size. Further: potency means the concentration at half of the fitted maximal effect. As to conditions: CellTox Green fluorescence; series mostly up to 76.8 µM. In outline:
as §1

Assay [9] in a line: qHTS RealTime-Glo MT Cell Viability Assay in HepG2 cells - 0 hour (AID 1224889). Further: nearly all actives have a fitted effect of over 50% in size. Further: potency means the concentration at half of the fitted maximal effect. The note with it: RealTime-Glo luminescence; series mostly up to 76.8 µM. In outline:
as §3

Assay [10] in a line: A CellTox Green Cytotoxicity Assay to monitor cytotoxicity in HepG2 cells - 8 hour (AID 1224890). Further: nearly all actives have a fitted effect of over 45% in size. Further: potency means the concentration at half of the fitted maximal effect. As to conditions: CellTox Green fluorescence; series mostly up to 76.8 µM. In outline:
as §2

Take `C=C1C(=C/C=C2\CCC[C@]3(C)[C@@H]([C@H](C)/C=C/[C@@H](O)C4CC4)CC[C@@H]23)C[C@@H](O)C[C@@H]1O`: the Potency entry in assay [1], in assay [2], in assay [3], in assay [4], in assay [5] and in assay [8] was “inactive” throughout. Moreover, the Potency entry in assay [9] and in assay [10] was “inactive” throughout. For the same compound, the Potency in assay [6] and in assay [7] was 19 µM (active) in each case.
On to `S=C([S-])NCCNC(=S)[S-].[Mn+2]`, for which the Potency result in assay [1], in assay [2], in assay [3], in [4], in assay [5] and in assay [7] was “inactive” each time. Besides, the Potency result in [8], in [9] and in [10] was “inactive” throughout.
In the case of `CC(=O)c1ccc2c(c1)N(CCCN1CCC(CCO)CC1)c1ccccc1S2`, the Potency in assay [1] and in [3] was 23.9 µM (active) in each case. Also, the Potency result in [2], in assay [4], in assay [5], in [8], in assay [9] and in [10] was “inactive” in each case.
`CC(C)(O)c1ccc(CNC(=O)c2cccnc2Oc2ccc(F)cc2)cc1`: the Potency entry in assay [1], in assay [2], in assay [3], in assay [4], in assay [5] and in assay [7] was “inactive” in each case. Moreover, the Potency entry in assay [9] was “inactive”.
For `CCCCNc1ccc(C(=O)OCCOCCOCCOCCOCCOCCOCCOCCOCCOC)cc1`, the Potency entry in [1], in assay [2], in assay [3], in assay [4], in assay [5] and in assay [7] was “inactive” throughout. The Potency result in assay [8], in [9] and in assay [10] was “inactive” throughout.
On to `CC(C)(COC(=O)c1ccccc1)COC(=O)c1ccccc1`, for which the Potency entry in [1], in assay [2], in assay [3], in [4], in [5] and in assay [8] was “inactive” throughout. In [10], the Potency entry was “inactive”.
Take `CCC(=O)O[C@]1(C(=O)CCl)[C@@H](C)C[C@H]2[C@@H]3CCC4=CC(=O)C=C[C@]4(C)[C@@]3(F)[C@@H](O)C[C@@]21C`: the Potency entry in assay [1], in [2], in assay [3], in assay [4], in [5] and in assay [7] was “inactive” throughout. The Potency entry in [8] and in assay [10] was “inactive” throughout.
On to `CC[N+]1(CC)CCC(=C(c2ccccc2)c2ccccc2)C1C` (stereo not given), for which the Potency result in [1], in [2], in assay [3], in [4], in assay [5] and in [7] was “inactive” each time. Further, the Potency result in [10] is “inactive”.
Take `Clc1ccc(Cn2c(CN3CCCC3)nc3ccccc32)cc1`: the Potency result in assay [1], in assay [2], in assay [3], in [4], in assay [5] and in assay [8] was “inactive” in each case. Also, the Potency result in [9] and in assay [10] was “inactive” in each case.
As to `C/C=C/C=C/CO`, the Potency result in [1], in assay [2], in assay [3], in [4], in assay [5] and in assay [7] was “inactive” in each case. For the same compound, the Potency entry in assay [8], in assay [9] and in assay [10] was “inactive” each time.
With `CCN(CC)c1ccc2c(-c3ccccc3C(=O)O)c3ccc(=[N+](CC)CC)cc-3oc2c1`, the Potency in assay [1] was 24.5 µM (active); in [2] it was 21.9 µM (active); in assay [3], 24.5 µM (active); in assay [4], 24.5 µM (active); in assay [6], 24.5 µM (active); in assay [8], 24.5 µM (active). Moreover, in assay [10], the Potency is 24.5 µM (active).
In the case of `OC(CN1CCC(Cc2ccc(F)cc2)CC1)c1ccc(Cl)cc1` (stereo not given), the Potency was 21.3 µM (active) in [1], 23.9 µM (active) in assay [3], 9.52 µM (active) in assay [6] and 16.9 µM (active) in [7]. Further, the Potency entry in assay [2], in assay [4] and in assay [9] was “inactive” each time.
In the case of `NC(=O)C(c1ccccc1)(c1ccccc1)[C@@H]1CCN(CCc2ccc3c(c2)CCO3)C1`, the Potency was 21.3 µM (active) in assay [1]; 23.9 µM (active) in [2]; 23.9 µM (active) in [3]; 21.3 µM (active) in assay [4]; 21.3 µM (active) in assay [8]; 21.3 µM (active) in assay [10]. The Potency entry in assay [5] and in assay [7] was “inactive” in each case.
`CCCCc1nc2cccnc2n1Cc1ccc(-c2ccccc2-c2nnn[nH]2)cc1`: the Potency entry in [1], in assay [2], in assay [3], in [4], in assay [5] and in assay [8] was “inactive” each time. Also, the Potency entry in assay [10] is “inactive”. Besides, the Potency in assay [9] was 24.5 µM (active).
As to `C=C(C)C(=O)OCCOCC`, the Potency result in assay [1], in assay [2], in assay [3], in assay [4], in assay [5] and in [6] was “inactive” in each case. Further, the Potency entry in assay [8], in assay [9] and in assay [10] was “inactive” throughout.
With `O=C(c1ccc(F)cc1)C1CCN(CCn2c(=S)[nH]c3ccccc3c2=O)CC1`, the Potency result in assay [1], in assay [2], in assay [3], in assay [4], in assay [8] and in assay [9] was “inactive” in each case. For the same compound, the Potency in assay [6] was 7.56 µM (active); in assay [7], 4.77 µM (active).
`CCc1c(C(=O)NN2CCCCC2)nn(-c2ccc(Cl)cc2Cl)c1-c1ccc(Br)cc1`: the Potency result in [1], in assay [2], in [3], in assay [4], in [6] and in assay [8] was “inactive” each time. Further, the Potency entry in assay [9] and in assay [10] was “inactive” each time.
Turning to `Cn1c(=O)cc(Oc2ccc(F)cc2F)c2cnc(NCC(C)(C)O)nc21`, the Potency result in [1], in assay [2], in assay [3], in assay [4], in [5] and in assay [7] was “inactive” in each case. Besides, the Potency result in assay [8] and in [9] was “inactive” each time.
In the case of `CCOc1ccc(N)c([N+](=O)[O-])c1`, the Potency entry in [1], in assay [2], in assay [3], in assay [4], in [5] and in [8] was “inactive” throughout. The Potency result in [9] and in [10] was “inactive” each time.
For `O=C(O)c1nc(Cl)c(Cl)c(Cl)c1Cl`, the Potency result in assay [1], in [2], in [3], in assay [4], in assay [5] and in [7] was “inactive” throughout. Also, the Potency result in [8] and in [9] was “inactive” each time.
Consider `Nc1ccc(N)c2c1C(=O)c1ccccc1C2=O`, for which the Potency entry in [1], in [2], in assay [3], in [4], in assay [5] and in [8] was “inactive” each time. Also, in assay [10], the Potency result is “inactive”.
For `COc1cc(Cl)ccc1Oc1ccc(Cl)cc1Cl`, the Potency entry in assay [1], in assay [2], in [3], in assay [4], in assay [5] and in [7] was “inactive” in each case. In addition, the Potency entry in [8], in assay [9] and in assay [10] was “inactive” each time.
Consider `CCOCC(O)COc1ccc(NC(=O)CC[S+](C)C)cc1` (stereo not given), for which the Potency entry in [1], in [2], in assay [3], in assay [5], in [6] and in assay [7] was “inactive” throughout. Besides, the Potency result in assay [8] was “inactive”.
As to `CCN(CC)CCOC(=O)C(c1ccccc1)C1CCCCC1` (stereo not given), the Potency in [1] and in assay [3] was 23.9 µM (active) throughout. Moreover, the Potency entry in assay [2], in assay [4] and in assay [9] was “inactive” each time.
Regarding `O=C(O)c1ccc(S(=O)(=O)O)cc1C(=O)O`, the Potency result in assay [1], in assay [2], in assay [3], in assay [4], in assay [5] and in assay [8] was “inactive” throughout. The Potency entry in [10] was “inactive”.
For `CC(C)Cc1ccc(C(C)C(=O)OCc2ccccn2)cc1` (stereo not given), the Potency result in assay [1], in [2], in [3], in assay [4], in assay [5] and in [8] was “inactive” in each case. The Potency result in [9] and in assay [10] was “inactive” in each case.
As for `Brc1c2ccccc2cc2ccccc12`, the Potency entry in [1], in assay [2], in assay [3], in assay [4], in [5] and in [8] was “inactive” in each case. Further, the Potency entry in [9] and in assay [10] was “inactive” throughout.
With `COc1cc2nc(N(C)CCCNC(=O)C3CCCO3)nc(N)c2cc1OC` (stereo not given), the Potency result in assay [1], in [2], in [3], in [4], in assay [5] and in assay [7] was “inactive” in each case. The Potency result in assay [9] and in [10] was “inactive” each time.
